The text below walks through data of PubChem BioAssay (NCI).

Test systems include HCT-15 colon; HT29 colon; SNB-75 CNS; SNB-19 CNS; U251 CNS; PC-3 prostate; SK-MEL-5 melanoma; UACC-62 melanoma; LOX IMVI melanoma; SK-MEL-28 melanoma; SK-MEL-2 melanoma; EKVX NSCLC; SN12C renal; UO-31 renal; TK-10 renal; ACHN renal; CAKI-1 renal; A498 renal; MOLT-4 leukemia; CCRF-CEM leukemia.
Holding throughout (test): NCI-60 one-dose screen, 48 h (100 = growth as untreated, 0 = no growth, -100 = all killed)
Conditions in all cases: 10 µM

This is part of a sample that, as a whole, favours compounds with a hit. Of some 83,000 tested, about 20% had one in any assay.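 Growth was measured after 48 h exposure to one concentration of compound in 96-well plates. Values under 10 count as active.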 Values without a mark were called inactive. Calls of active or inactive are those of the source.

On to `CN1C(=O)/C(=C/c2nccs2)SC1=S`, for which the growth in the assay with HCT-15 colon was 68.8%; in the assay on HT29 colon, 99.4%; in the assay with SNB-75 CNS, 66.4%; in the assay on SNB-19 CNS, 90.5%; with U251 CNS it was 90.7%; in the assay on PC-3 prostate, 109%. The growth was 96.6% in the assay with SK-MEL-5 melanoma; 79% in the assay on UACC-62 melanoma; 62.7% in the assay on LOX IMVI melanoma; 95.8% with SK-MEL-28 melanoma; 96.9% in the assay on SK-MEL-2 melanoma; 80.7% in the assay with EKVX NSCLC. Besides, the growth was 75.8% in the assay with SN12C renal; 78.7% with UO-31 renal; 162% with TK-10 renal; 88.1% in the assay with ACHN renal; 72.9% with CAKI-1 renal; 109% with A498 renal. Also, the growth in the assay on MOLT-4 leukemia was 98.8%.

With `COc1ccc(/C=C/C(=O)c2ccc(S(=O)(=O)NCCNc3nc(Nc4ccc(F)cc4)nc(N(C)C)n3)cc2)cc1`, the growth with HCT-15 colon was 1.91% (active); in the assay with HT29 colon, -46.4% (active); in the assay with SNB-75 CNS, 52.6%; in the assay with SNB-19 CNS, 36.1%; in the assay on U251 CNS, 20.8%; in the assay with PC-3 prostate it was 15.7%. Further, the growth with SK-MEL-5 melanoma is 21.2%; with UACC-62 melanoma, 29.6%; in the assay on LOX IMVI melanoma, -55.4% (active); in the assay with SK-MEL-28 melanoma, 31.6%; in the assay with SK-MEL-2 melanoma it was 74.7%; in the assay with EKVX NSCLC, 34.1%. The growth in the assay on SN12C renal is 14.5%; with UO-31 renal, 14%; in the assay with TK-10 renal it was 70.3%; in the assay with ACHN renal, 16.2%; with CAKI-1 renal, 27.4%; in the assay on A498 renal it was 47.9%. Also, the growth in the assay with CCRF-CEM leukemia is 16%; in the assay with MOLT-4 leukemia it was 9.26% (active).

Consider `CN(CCO)c1oc(-c2ccccc2)nc1[P+](c1ccccc1)(c1ccccc1)c1ccccc1`, for which the growth in the assay with HCT-15 colon was 51.4%; in the assay with HT29 colon, 7.78% (active); in the assay with SNB-75 CNS, -2.5% (active); with SNB-19 CNS, 9.54% (active); with U251 CNS it was 15.3%; in the assay with PC-3 prostate, 10.8%. Also, the growth in the assay on SK-MEL-5 melanoma was -93.3% (active); with UACC-62 melanoma it was -30.2% (active); in the assay with LOX IMVI melanoma it was -67.2% (active); in the assay with SK-MEL-28 melanoma, 12%; in the assay with SK-MEL-2 melanoma it was -33.8% (active); with EKVX NSCLC, 18.1%. Also, the growth is -3.43% (active) in the assay on SN12C renal; 74.3% in the assay on UO-31 renal; 24% with TK-10 renal; 56.3% in the assay with ACHN renal; 59.7% in the assay with CAKI-1 renal; -7.19% (active) in the assay on A498 renal. In addition, the growth with CCRF-CEM leukemia was 9.94% (active); in the assay with MOLT-4 leukemia, 13.4%.

`CC(=O)C1=C(C)NC(SCC(=O)Nc2ccc(S(=O)(=O)Nc3cc(C)on3)cc2)=NC1c1ccccc1` (centres undefined): the growth in the assay with HCT-15 colon is 96.3%; in the assay on HT29 colon it was 110%; in the assay with SNB-75 CNS, 102%; with SNB-19 CNS, 102%; in the assay with U251 CNS it was 103%; in the assay with PC-3 prostate it was 109%. The growth was 101% in the assay with SK-MEL-5 melanoma; 97.1% with UACC-62 melanoma; 92.8% in the assay on LOX IMVI melanoma; 110% in the assay with SK-MEL-28 melanoma; 119% with SK-MEL-2 melanoma; 101% with EKVX NSCLC. Also, the growth with SN12C renal is 111%; in the assay with UO-31 renal, 89.2%; in the assay with TK-10 renal, 112%; in the assay on ACHN renal it was 106%; in the assay on CAKI-1 renal, 99.8%; in the assay with A498 renal, 109%. The growth with CCRF-CEM leukemia is 98%; in the assay with MOLT-4 leukemia, 109%.

Turning to `O=C(CSc1nnc(-c2ccc3nc(-c4ccc(Cl)cc4)[nH]c3c2)o1)Nc1ccc(Br)cc1`, the growth in the assay with HCT-15 colon is -64.2% (active); in the assay on HT29 colon it was -15.8% (active); in the assay on SNB-75 CNS it was 5.11% (active); in the assay with SNB-19 CNS, -26.6% (active); in the assay on U251 CNS it was -63.9% (active); in the assay on PC-3 prostate, 5.11% (active). Besides, the growth with SK-MEL-5 melanoma was -36.9% (active); in the assay with UACC-62 melanoma, -90.8% (active); with LOX IMVI melanoma, -100% (active); with SK-MEL-28 melanoma it was -94.4% (active); in the assay with SK-MEL-2 melanoma, -69.6% (active); in the assay on EKVX NSCLC, 27.9%. Besides, the growth with SN12C renal is -89.2% (active); in the assay on UO-31 renal, 21.9%; with TK-10 renal, 86%; in the assay on ACHN renal it was -62.5% (active); in the assay with CAKI-1 renal, -27.8% (active); in the assay with A498 renal, 66.1%. The results for the growth with CCRF-CEM leukemia and with MOLT-4 leukemia were 6.06% (active) and -0.919% (active), respectively.

For `CN(C)c1ccc(/C=C/c2nc3ccccc3c(=O)n2CC(=O)Nc2ccccc2)cc1`, the growth in the assay with HCT-15 colon is 52.4%; in the assay on HT29 colon, 63.6%; with SNB-75 CNS, 62.6%; in the assay on SNB-19 CNS it was 62.9%; in the assay on U251 CNS, 16.5%; in the assay on PC-3 prostate it was 67.5%. Also, the growth is 62% with SK-MEL-5 melanoma; 43.7% in the assay on UACC-62 melanoma; 1.57% (active) in the assay with LOX IMVI melanoma; 35.6% in the assay with SK-MEL-28 melanoma; 71.4% with SK-MEL-2 melanoma; 63.6% with EKVX NSCLC. For the same compound, the growth with SN12C renal is 39%; with UO-31 renal it was 54.3%; in the assay on TK-10 renal, 95%; with ACHN renal, 18.8%; in the assay on CAKI-1 renal it was 24.4%; in the assay with A498 renal, 70.5%. Besides, the values for the growth in the assay with CCRF-CEM leukemia and with MOLT-4 leukemia were 90% and 79.5%, respectively.

Take `CC(=O)c1cc(C(=O)c2ccc3c(c2)NC(=O)CO3)n2ccc3ccccc3c12`: the growth was 71.1% with HCT-15 colon; 56.5% in the assay with HT29 colon; 114% with SNB-75 CNS; 69.6% in the assay with SNB-19 CNS; 26.5% in the assay on U251 CNS; 80.3% with PC-3 prostate. In addition, the growth in the assay on SK-MEL-5 melanoma was 57.6%; in the assay with UACC-62 melanoma, 94.7%; with LOX IMVI melanoma, 56.5%; in the assay on SK-MEL-28 melanoma, 88.4%; with SK-MEL-2 melanoma it was 107%; in the assay on EKVX NSCLC it was 75%. Moreover, the growth was 86.1% in the assay on SN12C renal; 59% with UO-31 renal; 78.2% with TK-10 renal; 50% in the assay on ACHN renal; 55.4% with CAKI-1 renal; 97.3% with A498 renal. Moreover, the growth in the assay with CCRF-CEM leukemia is 82.9%; with MOLT-4 leukemia it was 66.8%.

Regarding `C/C(=C\c1ccc(O)cc1O)c1ccc2ccc(O)cc2[o+]1`, the growth in the assay on HCT-15 colon was 12.3%; in the assay on HT29 colon it was 93.1%; in the assay with SNB-75 CNS it was 98.1%; in the assay with SNB-19 CNS, 71%; with U251 CNS, 23.5%; in the assay on PC-3 prostate, 62.7%. Also, the growth was 76.3% in the assay with SK-MEL-5 melanoma; 59.5% in the assay on UACC-62 melanoma; 2.95% (active) in the assay with LOX IMVI melanoma; 62.3% in the assay with SK-MEL-28 melanoma; 91.1% in the assay on SK-MEL-2 melanoma; 68.1% with EKVX NSCLC. Also, the growth in the assay with SN12C renal was 44.9%; in the assay on UO-31 renal it was 50.7%; with TK-10 renal, 116%; with ACHN renal, 45%; in the assay with CAKI-1 renal, 58.5%; in the assay with A498 renal, 147%. Besides, the results for the growth with CCRF-CEM leukemia and in the assay with MOLT-4 leukemia were 55.8% and 29.3%, respectively.
